Hits are enriched below; roughly 4.6% of the tested compounds scored in any of these assays.
ABHD5-PLIN5 inh = blocks binding of human ABHD5 to perilipin-5; Q00G26+Q8WTS1; Split G. princeps luciferase complementation, luminescence, 4 h; inhibition, % at 4 µM; 360,000 compounds, 0.78% hits; AID 602281;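 active means inhibition above the mean inhibition across every tested compound plus 3 SD, cut at about 22% in these data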
KKLEB cytotox = reduces viability of KKLEB cystic fibrosis airway cells | KKLEB CF airway cells viability, ATPlite luminescence, overnight; active compounds read low; cells stimulated with P. aeruginosa culture filtrate | activity change (cytotoxicity), % at 5 µM | 360,000 compounds, 0.36% hits;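 active means corrected activity change at or below -50% at 5 µM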
Peg3 prom inh = inhibitors of Peg3 promoter; HeLa PEG-Prom luciferase reporter, luminescence, overnight; inhibition, % at 20 µM; 360,000 compounds, 1.7% hits;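 active means inhibition of at least 50% at 20 µM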
Mdm2-MdmX inh = human Mdm2/MdmX binding inhibition | O15151+Q00987 | SaOS-2 split-luciferase Mdm2/MdmX complementation, luminescence | inhibition, % at 8 µM | 330,000 compounds, 3% hits | AID 485346;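 active means inhibition of at least 50% at 8 µM in the primary screen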
Target sequence (O15151 whole entry, looked up): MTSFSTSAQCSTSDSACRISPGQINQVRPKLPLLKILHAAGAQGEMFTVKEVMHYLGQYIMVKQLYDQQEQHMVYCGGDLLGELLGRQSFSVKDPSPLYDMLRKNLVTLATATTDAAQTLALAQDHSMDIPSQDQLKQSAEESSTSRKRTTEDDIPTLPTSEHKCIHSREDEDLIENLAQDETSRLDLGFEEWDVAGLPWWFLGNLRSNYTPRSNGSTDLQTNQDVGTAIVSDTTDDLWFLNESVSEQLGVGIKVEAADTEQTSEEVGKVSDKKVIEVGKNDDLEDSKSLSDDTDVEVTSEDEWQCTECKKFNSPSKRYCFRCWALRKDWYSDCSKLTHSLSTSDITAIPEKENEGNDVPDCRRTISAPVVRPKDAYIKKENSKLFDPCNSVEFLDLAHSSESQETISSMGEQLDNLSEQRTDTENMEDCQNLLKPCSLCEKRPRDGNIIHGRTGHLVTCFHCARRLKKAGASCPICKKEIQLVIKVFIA
Target sequence (Q00987 whole entry, looked up): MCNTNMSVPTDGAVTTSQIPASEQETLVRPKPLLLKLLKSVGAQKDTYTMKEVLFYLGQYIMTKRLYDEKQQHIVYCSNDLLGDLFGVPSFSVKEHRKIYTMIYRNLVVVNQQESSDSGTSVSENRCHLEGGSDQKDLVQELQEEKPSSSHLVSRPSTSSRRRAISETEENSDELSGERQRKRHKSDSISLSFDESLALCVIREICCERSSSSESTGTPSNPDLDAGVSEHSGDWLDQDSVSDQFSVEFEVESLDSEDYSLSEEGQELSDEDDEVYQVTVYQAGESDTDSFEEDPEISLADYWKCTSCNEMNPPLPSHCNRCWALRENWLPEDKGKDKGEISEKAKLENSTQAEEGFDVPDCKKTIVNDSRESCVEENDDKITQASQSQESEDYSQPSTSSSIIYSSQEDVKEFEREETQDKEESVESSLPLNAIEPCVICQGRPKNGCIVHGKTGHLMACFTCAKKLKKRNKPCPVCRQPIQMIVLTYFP
HIF-2a block = blocks HIF-2a reporter activity | 786-0 RCC cells HIF-2a reporter, luciferase luminescence, overnight | inhibition, % at 18.8 µM | 360,000 compounds, 0.72% hits | AID 624352;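 active means inhibition of the luminescence signal of 40% or more relative to plate controls, in a single-dose primary screen at 18.75 µM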
CF NFkB block = blocks PAF-induced NF-kB reporter in cystic fibrosis cells | inhibition, % at 5 µM | 360,000 compounds, 0.86% hits | AID 588850 | KKLEB NF-kB-GFP reporter, GFP fluorescence overnight;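 active means at least 50% inhibition at 5 µM, scaled per plate between neutral and stimulator controls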;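 further: PAF is a Pseudomonas aeruginosa culture filtrate used as stimulus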
Of the large screens only hits and unclear results are named; the others gave an inactive call; ! = a repeat was not active.

CC(C)C1C(=O)N(Cc2cn(CCC3OCCCO3)nn2)CCS(=O)(=O)N1Cc1ccc(-c2ccc(Cl)c(Cl)c2)cc1 (stereo not drawn)	Peg3 prom inh 88 (no result: Mdm2-MdmX inh)
Fc1ccc(C2CCNCC2COc2ccc3c(c2)OCO3)cc1 (stereo not drawn)	Peg3 prom inh 61
COCCNC(=O)C[C@H]1C[C@H]2c3cc(NS(=O)(=O)c4ccc(F)cc4)ccc3O[C@H]2[C@H](CO)O1	none (no result: Mdm2-MdmX inh)
O=C(CCN1C(=O)/C(=C\c2cccs2)SC1=S)NC1=NCCS1	none
Cc1c(/C(O)=C2/C(=O)C(=O)N(Cc3cccnc3)C2c2cccs2)cnn1-c1ccccc1 (stereo not drawn)	none
COc1cc(NC(=O)Nc2nc(C(N)Cc3ccc(C(F)(F)F)cc3)cs2)cc(OC)c1OC (stereo not drawn)	Peg3 prom inh 92 (no result: Mdm2-MdmX inh)
CC1CCC2(CC1)NC(=O)N(CC(=O)NCCc1ccc(F)cc1)C2=O (stereo not drawn)	none
CN(C)c1cccc(NC(=O)C2Cc3c(-c4cccnc4)ccnc3O2)c1 (stereo not drawn)	none (no result: Mdm2-MdmX inh)
COc1ccc(CNC(=O)c2ccc(-c3ccccc3)cc2)cc1	none
CCC(Sc1nc(-c2ccccc2)c(-c2ccccc2)[nH]1)C(=O)O (stereo not drawn)	none
CCCCC(O)(c1ccc(OC)cc1)C(CN1CCOCC1)c1ccccc1 (stereo not drawn)	Peg3 prom inh 52
O=[N+]([O-])c1cccc(S(=O)(=O)Nc2ccc3cn[nH]c3c2)c1	none
CN(C)c1nc(=NCc2cccs2)ss1	ABHD5-PLIN5 inh 78 (no result: Mdm2-MdmX inh)
O=C1c2[nH]nc(-c3ccccc3O)c2C(c2cccc(Cl)c2)N1Cc1ccco1 (stereo not drawn)	Peg3 prom inh 59.8
Cc1ccccc1Nc1nc(N)nc(CSc2nnnn2-c2ccccc2)n1	none
CCOC(=O)c1ccc(-c2ccc(/C=C(\C#N)C(=O)NCc3cccs3)o2)cc1	Peg3 prom inh 72 (no result: Mdm2-MdmX inh)
CN1CCN(C(=O)CCN2C(=O)/C(=C/c3ccccc3Cl)SC2=S)CC1	Peg3 prom inh 59
CCNC(=S)Nc1ccc2cn[nH]c2c1	none
O=[N+]([O-])c1cc2no[n+]([O-])c2cc1N1CCCCC1	Peg3 prom inh 99.0 (no result: Mdm2-MdmX inh)
COc1cc(Nc2ccccn2)cc(C(=O)Nc2cccc(C(F)(F)F)c2)c1	Peg3 prom inh 81!
O=C1OC(C(Cl)(Cl)Cl)Nc2ccccc21 (stereo not drawn)	none (no result: Mdm2-MdmX inh)
Nc1nc(SCC(=O)NC2CCCCC2)n[nH]1	none
O=C1C(=O)c2ccccc2C(O)=C1CCCCl	CF NFkB block 79.0
CCOc1ccc(-c2c(C(=O)N/N=C/c3cccc(Br)c3)nnn2-c2nonc2N)cc1	Peg3 prom inh 56
CC(C)C1CC(CCNCc2ccc(N(C)C)cc2)(c2ccccc2)CCO1 (stereo not drawn)	Peg3 prom inh 59
O=C(Cn1nc(-c2ccccc2)c2ccccc2c1=O)Nc1ccc(F)cc1	none
Cc1cc(NC(=O)COC(=O)c2cc(S(=O)(=O)N(C)C)ccc2Cl)no1	none
CCc1nn(CC(=O)NCCCN2CCOCC2)c(=O)c2cc3cc(F)ccc3n12	none
O=C(NCc1ccccc1Cl)[C@H]1CCCN1C(=O)[C@H]1CCCN1C(=O)c1ccccc1	none (no result: KKLEB cytotox, Peg3 prom inh, Mdm2-MdmX inh, CF NFkB block)
OCC[C@@H]1C[C@H](O)[C@@H](O)[C@]2(Cc3ccccc3CCO2)O1	none
CC[C@H](C)[C@@H](C(=O)NCCCCCCCCCCC(=O)N1CCN(C(=O)OC(C)(C)C)CC1)n1cc(CCCCCNC(=O)OC(C)(C)C)nn1	none
C#CCOCCOCCOCCNc1nc(N2CCN(C(=O)CCCCCCCCCCNC(=O)Cn3cc(C[C@@H](C)O)nn3)CC2)nc(N2CCN(C(=O)CCCCCCCCCCNC(=O)[C@H](CCCN=C(N)N)n3cc(C[C@@H](C)CC)nn3)CC2)n1	ABHD5-PLIN5 inh 55
Cc1cnc(NC(=O)c2cc3c(s2)CCCC3)s1	KKLEB cytotox -51
C[C@]12C[C@H](O)[C@H]3[C@@H](CCC4=CC(=O)CC[C@@]43C)[C@@H]1CC[C@@H]2C(=O)CO	none
COc1ccccc1S(=O)(=O)c1ccccc1[N+](=O)[O-]	none
COc1ccc2c(/C=C/c3cc[n+](C)cc3)c[nH]c2c1	none
O=C(Nc1cccc(S(=O)(=O)N2CCCCC2)c1)c1ccc2c(=O)n3c(nc2c1)CCCCC3	Peg3 prom inh 90
Cc1c(C(=O)NN)sc(=S)n1C	none
Cc1cc(C)c2cc3c(N)c(C(=O)N4CCOCC4)sc3nc2c1	none
COc1cccc(NC(=O)N2CCN(c3nc(-c4cccc(OC)c4)cs3)CC2)c1	Peg3 prom inh 51
Cc1ccc(N=C2SC(C(=O)Nc3ccc(OC(F)(F)F)cc3)C(N)=C2C(=O)Nc2c(C)cc(C)cc2C)cc1 (stereo not drawn)	KKLEB cytotox -60, CF NFkB block 72 (no result: Mdm2-MdmX inh)
Cc1nc2sccn2c(=O)c1S(=O)(=O)Nc1cccc(Cl)c1C	none
N#Cc1ccc(C(C(=O)NC2CCCCC2)n2c(=O)c(-c3cc4ccccc4[nH]3)nc3ccccc32)cc1 (stereo not drawn)	none (no result: KKLEB cytotox, Peg3 prom inh, Mdm2-MdmX inh, CF NFkB block)
Oc1ccccc1C1SC(c2ccccc2O)SC(c2ccccc2O)S1 (stereo not drawn)	KKLEB cytotox -88, Peg3 prom inh 105, CF NFkB block 91 (no result: Mdm2-MdmX inh)
O=C(/C=C/c1ccccc1)c1ccccn1	ABHD5-PLIN5 inh 23.1
CC(=O)[C@@]1(O)Cc2c(O)c3c(c(O)c2[C@H](O[C@H]2C[C@H](N)[C@H](O)[C@H](C)O2)C1)C(=O)c1ccccc1C3=O	KKLEB cytotox -53, Peg3 prom inh 99 (no result: Mdm2-MdmX inh)
O=C(Nc1cccc(-c2cnc3ccccc3n2)c1)C1CC(=O)N(c2ccccc2)C1 (stereo not drawn)	none
COc1ccc(C(CCNCc2ccc(N(C)C)cc2)C(C)C)cc1 (stereo not drawn)	none
Nc1ccc2oc(-c3cccc4ccccc34)nc2c1	HIF-2a block 87
COc1ccccc1CNC(=O)Nc1nc(C(N)Cc2ccc(Cl)cc2)cs1 (stereo not drawn)	Peg3 prom inh 93.7 (no result: Mdm2-MdmX inh)
CCN(CC(=O)Nc1cc(Cl)ccc1C)C(=O)c1oc2ccc(OC)cc2c1C	none
COc1ccc(CCn2c(=S)[nH]c3cc(C(=O)NCc4ccco4)ccc3c2=O)cc1OC	Peg3 prom inh 51
O=C(CCl)c1ccc(Cc2ncc(C(F)(F)F)cc2Cl)s1	Peg3 prom inh 61
Cc1ccc(C(=O)Nc2nnc(SCC(=O)N3CCCc4ccccc43)s2)cc1	KKLEB cytotox -97
Nc1ncnc(Sc2ncccn2)c1[N+](=O)[O-]	Peg3 prom inh 101, CF NFkB block 55 (no result: Mdm2-MdmX inh)
O=C(Nc1ccccc1Cl)c1cc(C2CCCCN2S(=O)(=O)c2ccc(F)cc2F)on1 (stereo not drawn)	none (no result: Mdm2-MdmX inh)
CCN(CC)CCNc1ccc(CO)c2oc3cc(Cl)ccc3c(=O)c12	Peg3 prom inh 100.8 (no result: Mdm2-MdmX inh)
O=C(COC(=O)/C=C/c1ccccc1Cl)NC1CC1	none (no result: Mdm2-MdmX inh)
CC(C)=CCc1c(O)cc2c(=O)c3ccc(O)cc3oc2c1O	none
COc1ccc(/C=C2\SC(=S)N(CCCC(=O)N3CCOCC3)C2=O)cc1	HIF-2a block 68
COc1ccc(NC(=O)c2cc(-c3sc(NC(=O)c4ccccc4)nc3C)n(Cc3ccccc3)n2)cc1	none (no result: KKLEB cytotox, Peg3 prom inh, Mdm2-MdmX inh, CF NFkB block)
CCCSc1nnc(CNS(=O)(=O)c2ccc(C)cc2)n1C	ABHD5-PLIN5 inh 22

High-throughput results deposited in PubChem by several laboratories.
